The record followed here is paper PMC5836133, “The intracellular immune receptor Rx1 regulates the DNA-binding activity of a Golden2-like transcription factor”.

The full ranking holds about 16,000 sequences; the median of “e-score” is about -0.044, and the highest 2% start at about 0.38. The full list was thinned out, with the highest values kept by preference.

The assay concerns the target T1, GST-NbGlk1(82-244) (Nicotiana benthamiana).
T1 chain: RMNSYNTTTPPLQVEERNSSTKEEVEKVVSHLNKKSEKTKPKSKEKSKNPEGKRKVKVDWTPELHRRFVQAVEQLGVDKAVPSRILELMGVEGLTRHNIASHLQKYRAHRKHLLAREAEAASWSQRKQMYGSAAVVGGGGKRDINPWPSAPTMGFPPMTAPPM
The experiment in a line: protein-binding microarray; NbGlk1 is a Golden2-like transcription factor of Nicotiana benthamiana; high values mean tight binding. The conditions noted are these: protein: recombinant; tags: GST (pTH6838); dsDNA, one strand shown.
For ACCTAGAT, the binding signal came out at 0.291 ± 0.0209 E-score.

For ACGATCTA, the binding signal was determined as 0.252 ± 0.0264 E-score.

AGATATCT: the binding signal turned out to be 0.48 ± 0.00495 E-score.

In the case of AAGATCGT, the binding signal was found to be 0.291 ± 0.0157 E-score.

As to AGAATCCT, the binding signal amounted to 0.439 ± 0.00609 E-score.

Take ATTACGGC: the binding signal was 0.278 ± 0.0482 E-score.

For ATAAATCA, the binding signal came to 0.239 ± 0.0998 E-score.

Take ATCGCACA: the binding signal amounted to 0.256 ± 0.0485 E-score.

Consider ATCTTTTA, for which the binding signal was 0.259 ± 0.0767 E-score.

AATATGAT: the binding signal is 0.222 ± 0.00614 E-score.

In the case of CAAAATAC, the binding signal was determined as 0.244 ± 0.00367 E-score.

On to ATATCAAG, for which the binding signal amounted to 0.298 E-score.

Regarding AAATCCAG, the binding signal stood at 0.413 ± 0.0172 E-score.

For the sequence CAGATACC, the binding signal came out at 0.318 ± 0.0659 E-score.

For AGATTTCC, the binding signal turned out to be 0.4969 ± 0.000664 E-score.

For ATTGCAAT, the binding signal is 0.305 ± 0.0598 E-score.

In the case of ACAGATCC, the binding signal was determined as 0.234 ± 0.05 E-score.

Consider AAGATTGC, for which the binding signal was 0.443 ± 0.0277 E-score.

As to AGATTTGG, the binding signal came out at 0.394 ± 0.0453 E-score.

On to ATCCAGGA, for which the binding signal was 0.328 ± 0.0422 E-score.

Consider ATTCCGCG, for which the binding signal came out at 0.256 ± 0.00946 E-score.

With AAATCCAT, the binding signal turned out to be 0.422 ± 0.0113 E-score.

In the case of AGAAAATC, the binding signal turned out to be 0.4794 ± 0.0015 E-score.

In the case of AATCGTCT, the binding signal worked out at 0.277 ± 0.0759 E-score.

Consider AAGAATCT, for which the binding signal is 0.449 ± 0.0147 E-score.

For the sequence ACGATTGC, the binding signal came to 0.345 ± 0.0699 E-score.

Turning to ATCGCACC, the binding signal was 0.247 ± 0.126 E-score.

On to AATCCGAC, for which the binding signal amounted to 0.375 ± 0.0477 E-score.

CAGATATC: the binding signal was determined as 0.4684 ± 0.00421 E-score.

Turning to CAATCCTG, the binding signal was determined as 0.3281 ± 0.00274 E-score.

For AAATTCTC, the binding signal was determined as 0.283 ± 0.0053 E-score.

On to AAATCTGG, for which the binding signal stood at 0.466 ± 0.00695 E-score.

Regarding ATAGCAAT, the binding signal amounted to 0.321 ± 0.015 E-score.

As to ATAATCAC, the binding signal came to 0.214 ± 0.0373 E-score.

Regarding ACGCGATA, the binding signal came to 0.252 ± 0.00347 E-score.

For AAGTAATC, the binding signal is 0.337 ± 0.0373 E-score.

As for ATATTTGC, the binding signal was 0.338 ± 0.0673 E-score.

In the case of ACCAGATC, the binding signal turned out to be 0.2 ± 0.124 E-score.

In the case of ATCGCCAC, the binding signal was found to be 0.22 ± 0.062 E-score.

On to AATCAACA, for which the binding signal was determined as 0.259 ± 0.102 E-score.

Consider ACTGAGAT, for which the binding signal turned out to be 0.247 ± 0.0201 E-score.

For AATCCTCC, the binding signal was determined as 0.375 ± 0.00794 E-score.

Turning to ATTCGCCA, the binding signal stood at 0.278 ± 0.00941 E-score.

Take AAGATTTC: the binding signal came to 0.477 ± 0.00488 E-score.

For the sequence AGTAATCC, the binding signal came to 0.369 ± 0.00994 E-score.

In the case of ACAATCCC, the binding signal worked out at 0.2757 ± 0.00233 E-score.

Turning to AGAAATAT, the binding signal came to 0.3621 ± 0.00196 E-score.

As for ATACTGTA, the binding signal came out at 0.274 ± 0.0926 E-score.

As for ACGGAATA, the binding signal was found to be 0.264 ± 0.0173 E-score.

As for ATCTCGTG, the binding signal came to 0.357 ± 0.0779 E-score.

With ATCTGCAT, the binding signal was determined as 0.31 ± 0.0522 E-score.

ATTTCATC: the binding signal is 0.269 ± 0.0106 E-score.

In the case of AATCGGTA, the binding signal worked out at 0.257 ± 0.0795 E-score.

As for ATCTTCAA, the binding signal came out at 0.303 ± 0.0183 E-score.

Consider ATCAAATC, for which the binding signal amounted to 0.36 ± 0.00877 E-score.

On to AATAGAGA, for which the binding signal was 0.257 ± 0.00976 E-score.

In the case of ATCCGCTG, the binding signal was found to be 0.261 ± 0.0225 E-score.

With ATTTTGCG, the binding signal is 0.293 ± 0.0239 E-score.

As for AGGGGATC, the binding signal amounted to 0.316 ± 0.0502 E-score.

For the sequence ATTTAAAG, the binding signal was determined as 0.222 ± 0.0214 E-score.

As to CAGATCTG, the binding signal was found to be 0.38 ± 0.0481 E-score.

With ACGGGAAT, the binding signal came to 0.324 ± 0.00778 E-score.

With ACAGATTC, the binding signal was 0.429 ± 0.0275 E-score.

As to AAATCTCG, the binding signal was 0.4626 ± 0.00233 E-score.

Take ACGCGAAT: the binding signal stood at 0.244 ± 0.0302 E-score.

With ATCGTGGA, the binding signal is 0.273 ± 0.0839 E-score.

AAAATCAT: the binding signal was 0.302 ± 0.0817 E-score.

For AACACGAT, the binding signal stood at 0.237 ± 0.0225 E-score.

Consider AAAATTCG, for which the binding signal was found to be 0.282 ± 0.0182 E-score.

As to ATTTAGAA, the binding signal came out at 0.279 ± 0.0333 E-score.

As to AGATTACT, the binding signal came to 0.429 E-score.

For ATATCTAG, the binding signal came out at 0.392 ± 0.0205 E-score.

For the sequence AATCTTAA, the binding signal amounted to 0.411 ± 0.0114 E-score.

For the sequence AGGAATCA, the binding signal turned out to be 0.32 ± 0.0361 E-score.

For the sequence AGAGAAAT, the binding signal was found to be 0.241 ± 0.00888 E-score.

For ATATCTTA, the binding signal was determined as 0.408 ± 0.0113 E-score.

Take CAAGATCG: the binding signal was 0.284 ± 0.0247 E-score.

With ATCTGGAG, the binding signal was 0.225 ± 0.0674 E-score.

Consider ATCTCTTA, for which the binding signal is 0.337 ± 0.015 E-score.

Consider AATCGATT, for which the binding signal was determined as 0.353 ± 0.0155 E-score.

For AGGATTTG, the binding signal was 0.383 ± 0.0174 E-score.

For the sequence AGATATAT, the binding signal is 0.316 ± 0.0185 E-score.

With AAATATCA, the binding signal came to 0.367 ± 0.0296 E-score.

On to AGGCAAAT, for which the binding signal was determined as 0.238 ± 0.00762 E-score.

With ATCTACTA, the binding signal is 0.341 ± 0.0266 E-score.

Consider ATATCAGA, for which the binding signal was found to be 0.343 ± 0.0575 E-score.

With ATCGCGAA, the binding signal was 0.323 ± 0.0256 E-score.

ACGCAATA: the binding signal was 0.2818 ± 0.000398 E-score.

Take AAATCAAA: the binding signal came out at 0.309 ± 0.0265 E-score.

In the case of AGATCCGC, the binding signal was found to be 0.34 ± 0.0528 E-score.

As for AAGATTAT, the binding signal turned out to be 0.288 ± 0.039 E-score.

Consider ATATCCCA, for which the binding signal came out at 0.3708 ± 0.000904 E-score.

Take ACTAAATC: the binding signal was found to be 0.213 ± 0.00269 E-score.

Regarding ATTTCGTG, the binding signal was 0.367 ± 0.0218 E-score.

As to ACTGATAC, the binding signal was 0.204 ± 0.0454 E-score.

Regarding ACGAAAAT, the binding signal came out at 0.272 ± 0.0271 E-score.

Consider ATACGCAT, for which the binding signal was 0.204 ± 0.0532 E-score.

For the sequence ATCCCGAT, the binding signal was 0.294 ± 0.0618 E-score.

On to ATTACATG, for which the binding signal is 0.293 ± 0.0579 E-score.

With ATATATTC, the binding signal turned out to be 0.281 ± 0.0514 E-score.

For ATGTAATC, the binding signal worked out at 0.462 ± 0.0104 E-score.

Turning to AATCCCCC, the binding signal was determined as 0.215 ± 0.101 E-score.

Regarding ATTCTCGC, the binding signal stood at 0.232 ± 0.00302 E-score.

On to ATCCGCCA, for which the binding signal is 0.254 ± 0.0406 E-score.

In the case of ATCCGAGA, the binding signal is 0.308 ± 0.0203 E-score.

Regarding AATCATTA, the binding signal is 0.201 ± 0.157 E-score.

Turning to AATATTCG, the binding signal turned out to be 0.258 ± 0.049 E-score.

For ATCTGCTG, the binding signal came to 0.291 ± 0.0162 E-score.

With AATCCCAC, the binding signal was 0.318 ± 0.0378 E-score.

For ACACAATA, the binding signal worked out at 0.226 ± 0.0401 E-score.

For AATCCAGC, the binding signal was 0.364 ± 0.00724 E-score.
